Experimental findings from ChEMBL document CHEMBL4513216, “Probing the Open Global Health Chemical Diversity Library for Multistage-Active Starting Points for Next-Generation Antimalarials” (ACS Infect Dis, 2020) are described below.

Hit rate of the full screen: of about 65,000 compounds, about 2,100 (3.2%) showed an effect of 50% or more. The median lay at about -52%. Shown is part of a subset that was picked to be rich in strong results.

For this assay, the system named is Plasmodium falciparum. As to the kind of experiment: Screen against P. falciparum Asexual Blood Stage (ABS), at 5uM. Particulars: tested at 5 uM. The assay is classed as functional, Dd2.
Regarding `c1ccc(C2Cn3ccnc3CN2Cc2ncc[nH]2)cc1` (stereo unspecified), the INHIBITION is -116%. The figure for `Cc1cc(C[C@@H]2CCC[C@H]2NCc2c[nH]nc2-c2ccccc2)on1` is 57.4%; for `CCC(=O)Nc1cccc(OCC(=O)N2C[C@H]3CC[C@H]2C3)c1` it is -137%; for `Cc1cccn2cc(C(=O)N3CCCN(CC4CC4)C(C(C)C)C3)nc12` (stereo unspecified) it is -26.5%.

With `CN1CCc2c1nc1c(c2N)CCC1`, the INHIBITION is -64.6%. The value for `Fc1ccc(CNCC2Cn3nncc3CO2)cc1` (stereo unspecified) was -21.1%; that for `COc1ccccc1C(C)(C)NCc1ccco1` was 65.7%. `Cn1nc(COc2cccnc2)c2c1CCN(c1ncccn1)C2`: the INHIBITION came to -42.9%.

As for `COCCN(C/C=C/c1ccccc1)Cc1ccccn1`, the INHIBITION is listed as 23.1%. `CC(C)CN1CCCC1c1ccc(C(=O)Nc2cn(C)nn2)s1` (stereo unspecified): the INHIBITION came out at 52.9%.

As for `CN(C)c1ccccc1CN1CCCCC1CNS(C)(=O)=O` (stereo unspecified), the INHIBITION was determined as 60.5%. For `COc1ccc(OC)c(CNCCc2cc(F)cc3c2OCOC3)c1`, the INHIBITION is 66.3%. The value for `O=C(Cc1ccccc1)N1CCC(c2nnc(-c3ccccn3)o2)CC1` was 2.71%; that for `Fc1cccc(Cl)c1Cn1ncnc1CSCCN1CCCC1` was 61.7%.

Turning to `CN(C)S(=O)(=O)N1CCCC(c2nccnc2-c2cccc(Cl)c2)C1` (stereo unspecified), the INHIBITION is reported as -85.8%. For the molecule `COc1c(F)cc(-c2cn(CCn3c(C)cc(C)nc3=O)nn2)cc1Cl`, the INHIBITION is reported as 59.7%. The value for `COc1ccc2c(c1)sc(=NC(=O)CSCC(=O)Nc1nccs1)n2C` was -52.2%; that for `FC(F)(F)c1nc(NC2CCCCC2)c2ccccc2n1` was -10.5%. Turning to `CN1CCC(c2cccc(Cc3ccccc3)n2)CC1`, the INHIBITION is 3.76%.

Consider `CC(C)C(=O)N1CCC([C@@H]2C[C@H](C(F)F)n3ncnc3N2)CC1`, for which the INHIBITION is on record as 12.2%.

As to `CC(C)Oc1ncnc2c1CCN(Cc1ccoc1)CC2`, the INHIBITION came out at 31.6%. On to `Cc1nc2sccn2c1CNC1(c2ccccc2F)CCCC1`, for which the INHIBITION is -5.97%. The value for `Cc1nnc(NCc2ccccc2Cl)c(C#N)c1C` was 6.46%; that for `CCn1c(CN2CCN(CCOC)CC2)nc2c(F)cccc21` was 68.6%. The figure for `CN(C(=O)CN1CCOC(Cn2cccn2)C1)c1nccs1` (stereo unspecified) is -24.5%; for `O=C(CN1CCCC(Cn2cncn2)C1)NCCCc1ccccc1` (stereo unspecified) it is -62.6%. The figure for `Nc1ccc(-c2cc(O)cc(CCC3CCCCN3)c2)cn1` (stereo unspecified) is -92.8%; for `CCc1cnc(C)nc1NCCN1CCCCCC1` it is 44.7%.

With `CN(C)CCN1CCO[C@H]2CN(Cc3cnn(C)c3)C[C@H]21`, the INHIBITION is -88.4%. The figure for `CC1CCCN1C1CCN(C(=O)c2cccc(F)c2)CC1` (stereo unspecified) is -14.6%. The figure for `CCc1nc(NCCCn2cccn2)c2c(n1)c(C)nn2CC` is -75.8%. The value for `CC(C)c1cnc(CN(C)C2CCN(CCc3cnn(C)c3)C2)o1` (stereo unspecified) was -112%; that for `Cc1ccc2nc(CN3CCCCC3CCn3cccn3)cn2c1` (stereo unspecified) was -63.2%; that for `CCOc1ccc(N2CCCN=C2NC(=O)c2ccc(Cl)cc2)cc1` was -71.7%. For the molecule `COc1ccc(C)cc1C(=O)NC(CC(=O)O)c1cccs1` (stereo unspecified), the INHIBITION is on record as -134%. The figure for `NC(=O)Cn1cc(NC(=O)N2CCN(c3ccccc3)CC2)cn1` is 63.7%; for `OC1(CNCc2ccc(F)c(C(F)(F)F)c2)CCOC1` (stereo unspecified) it is -1.68%. The figure for `N[C@@H]1CC[C@@H](Nc2nccc(CCC(F)(F)F)n2)C1` is -4.32%; for `O=C(Cn1nc(-c2ccc(F)cc2)oc1=O)NCc1ccc(F)cc1` it is -11.2%; for `NCCn1nc(C2CCN(C(=O)CC3CCCCC3)C2)c2nccnc21` (stereo unspecified) it is -16.3%. The figure for `CCC(CC)C(=O)NCc1cn2cc(Br)ccc2n1` is 1.4%.

For the molecule `Cc1cc(C(=O)N(C)Cc2cnn(C)c2C)n(C)n1`, the INHIBITION is -72.2%. Turning to `COc1ccccc1N1CC(NC(=O)c2cc(C(C)C)nn2C)CC1=O` (stereo unspecified), the INHIBITION is -102%.

`COCCC(=O)N1CCC2(COCc3cnc(N(C)C)nc32)C1` (stereo unspecified): the INHIBITION is recorded as -29%. The figure for `Cc1ccc(CN2CCC3(CC2)C(c2ccccc2)CC(=O)N3C)o1` (stereo unspecified) is 17.1%; for `CN(C)CCNc1ncccc1CNC(=O)Nc1cc(F)cc(F)c1` it is 55%; for `Cc1nc(-c2cccnc2)ncc1C(=O)N1CCC(C(C)N(C)C)CC1` (stereo unspecified) it is -79.6%. The figure for `Cc1cnc(CN(Cc2ccc(C#N)cc2F)C2CCN(C)C2)o1` (stereo unspecified) is 12.5%. As to `O=C(c1ccsc1)N1C[C@H]2CCC[C@@]2(COCc2cccnc2)C1`, the INHIBITION is -29.9%. The value for `CN1C(Cn2cccn2)C[C@@H]2CN(Cc3cnn(C)c3)CC[C@@H]21` (stereo partly specified) was -48.5%. The figure for `COc1ccc(C(=O)Nc2c(C(=O)N(C)C)nn(C)c2C)cc1` is -64.8%.
